Bioassay records from PubChem.
SARS PLpro yeast = SARS-CoV PLP inhibition in yeast; S. cerevisiae expressing SARS-CoV PLpro, growth rescue; Potency, µM (highest dose often 32.9 µM), inactives show at the highest dose activity, positive = growth rescue, most hits filed as activators; 330,000 tested, 0.19% active; AID 485353; calls by dose curve; note: potency is the fitted concentration of half-maximal effect; 0% is about no effect; nearly all actives have a fitted effect of over 55% in size
AMA1-RON2 inh = disrupts binding of P. falciparum AMA1 to RON2. Potency, µM (highest dose often 58.2 µM), for inactives: at the top dose activity change, negative = inhibition, hits mostly inhibitors. AlphaScreen AMA1-biotinylated RON2 peptide binding. 360,000 tested, 0.2% active;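 note: potency is the fitted concentration of half-maximal effect; 0% = vehicle wells and -100% = peptide control; nearly all actives have a fitted effect of over 45% in size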
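AMA1 (3D7) with his tag at 25 nM final met compounds first, then biotinylated RON2 peptide at 25 nM; detection used donor plus acceptor beads, 10 µg/mL apiece, read by AlphaScreen after 30 min at room temperature.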
Pf growth 96h = inhibits malaria parasite growth, 96 h. 320,000 tested, 6.9% active. AID 504834. Potency, µM (top dose mostly 28.7 µM), without a hit: top-dose activity change, negative = inhibition, most hits filed as inhibitors. P. falciparum luciferase reporter growth, 96 h; note: potency is the fitted concentration of half-maximal effect; % is set by controls: 0 for no effect and ±100 for the full control effect
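Cell-based qHTS: luciferase-tagged P. falciparum in erythrocytes (2% hematocrit, 0.05% parasitemia final) incubated with compounds for 96 hours, 37 C, 5% CO2; luciferase detection reagent then added and luminescence measured.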
Cycloheximide cs = counter-screen hit for Shiga toxin inhibitors, cycloheximide; cell reporter, cycloheximide protein synthesis inhibition counterscreen; max response, %; 300,000 tested, 12% active; in the data active = max response mostly above about 13%, no sharp cut-off; inactive = mostly below about 14%; note: read at 38.3 µM for the half of the compounds with a filed dose; 0% is about no effect
Pf growth 48h = inhibits P. falciparum growth in the first generation, 48 h; Potency, µM (highest dose often 28.7 µM), without a hit: top-dose activity change, negative = inhibition, actives largely listed as inhibitors; P. falciparum luciferase growth in erythrocytes, 48 h; 310,000 tested, 5.9% active; AID 504832; note: potency is the fitted concentration of half-maximal effect; % is set by controls: 0 for no effect and ±100 for the full control effect
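Compounds are pin-transferred into medium, infected erythrocytes (2% hematocrit, 0.1% parasitemia final) are added, and plates sit one parasite generation at 37 C in 5% CO2. Detection reagent is then added and luminescence measured.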
Shiga inhibitor = Shiga toxin inhibition | Vero cells, Shiga toxin protein synthesis inhibition reporter | inhibition, % at 38.7 µM | 290,000 tested, 9.2% active; in the data active = inhibition mostly above about 28%, no sharp cut-off; inactive = mostly below about 43%; note: 0% is about no effect
An asterisk follows results filed as active. Most compounds without a hit are left out; they make up all but 19% or so of the library. Unless noted, calls come from the whole dose curve; as a rule, active = well fitted curve in the direction sought with a large enough effect; inconclusive = small, poorly fitted or top-dose-only effect, or another doubt; inactive = no such curve, though single readings can be large; an effect the other way counts as inactive or inconclusive.

`COc1ccc(CC/C(C)=N\NC(N)=O)cc1` gave SARS PLpro yeast -15%, AMA1-RON2 inh 3%, Pf growth 96h 7%, Cycloheximide cs 0, Pf growth 48h 1% and Shiga inhibitor -3.
Cc1ccc(-c2nnc(SCc3nc(N)nc(Nc4ccccc4C)n3)n2N)cc1 was read as SARS PLpro yeast -12%, AMA1-RON2 inh -1%, Cycloheximide cs -4, Pf growth 48h -2% and Shiga inhibitor 8.
For O=C(CSc1c2c(nc3cc(Cl)ccc13)CCCC2)NCc1ccco1 the results were SARS PLpro yeast -4%, AMA1-RON2 inh -4%, Pf growth 96h -23%, Cycloheximide cs 3, Pf growth 48h -12% and Shiga inhibitor 8.
NC(N)=NC(=S)Nc1ccc(Cl)cc1 was read as SARS PLpro yeast -4%, AMA1-RON2 inh 75%, Pf growth 96h 36%, Cycloheximide cs 34*, Pf growth 48h 38% and Shiga inhibitor 39*.
Screening COc1ccccc1Nc1nc(N)nc(CSC(=S)N2CCN(c3ccccc3)CC2)n1 returned SARS PLpro yeast 2%, AMA1-RON2 inh -24%, Pf growth 96h inconclusive, Cycloheximide cs 18, Pf growth 48h inconclusive and Shiga inhibitor 21.
For COc1ccc(CCN2CC(C(=O)NCc3cccc4[nH]ccc34)CCC2=O)cc1 (stereo not drawn) the results were SARS PLpro yeast 2%, AMA1-RON2 inh -9%, Pf growth 96h 9.3µM*, Cycloheximide cs 1, Pf growth 48h -16% and Shiga inhibitor 5.
COc1ccc(C2CC(=O)Oc3c(C(CCN4CCOCC4)c4cc(OC)c(OC)c(OC)c4)c(OC)cc(OC)c32)cc1 (stereo not drawn) was read as SARS PLpro yeast 0%, AMA1-RON2 inh -20%, Pf growth 96h inconclusive, Cycloheximide cs 7, Pf growth 48h 9.3µM* and Shiga inhibitor -1.
`Cc1ccccc1Nc1nc(-c2sc(NC(=O)c3ccco3)nc2C)cs1` gave SARS PLpro yeast -5%, AMA1-RON2 inh 13%, Pf growth 96h inconclusive, Cycloheximide cs 9, Pf growth 48h 12µM* and Shiga inhibitor 16.
For O=C(NCc1ccco1)/C(=C/C=C\c1ccccc1)NC(=O)c1ccc(Br)o1 the results were SARS PLpro yeast 4%, AMA1-RON2 inh -6%, Pf growth 96h 20%, Cycloheximide cs 3, Pf growth 48h inconclusive and Shiga inhibitor 15.
CCCSc1ccc([C@H]2N[C@@](Cc3ccccc3)(C(=O)OC)[C@H]3C(=O)N(CC)C(=O)[C@@H]23)cc1 was read as SARS PLpro yeast 4%, AMA1-RON2 inh 1%, Pf growth 96h 1µM* and Pf growth 48h 1.5µM*.
Screening CC(Oc1ccccc1)C(=O)Nc1nc(-c2ccccn2)cs1 (stereo not drawn) returned SARS PLpro yeast -11%, AMA1-RON2 inh 45%, Pf growth 96h 2.3µM* and Pf growth 48h 1.9µM*.
Cn1c(=O)[nH]c(=O)c2cc(C(=O)c3cc(F)ccc3O)cnc21 was read as SARS PLpro yeast -1%, AMA1-RON2 inh 12%, Pf growth 96h 1%, Cycloheximide cs -3, Pf growth 48h 0% and Shiga inhibitor 7.
For O=S1(=O)CCN(CCCCc2ccccc2)CC1 the results were AMA1-RON2 inh 1%.
O=C(/C=C/c1ccc(Cl)cc1)N1CCOCC1 was read as SARS PLpro yeast 0%, AMA1-RON2 inh 18%, Pf growth 96h 11%, Cycloheximide cs 35*, Pf growth 48h 36% and Shiga inhibitor 54*.
For Clc1cccc(Cl)c1C1=NOC(c2nnc(-c3ccccc3)o2)C1 (stereo not drawn) the results were SARS PLpro yeast -9%, AMA1-RON2 inh -4%, Pf growth 96h -3%, Cycloheximide cs 50*, Pf growth 48h 0% and Shiga inhibitor 108*.
`CC1CCN(S(=O)(=O)c2ccc3c(c2)c(=O)c(C(=O)NCc2ccco2)cn3C)CC1` gave SARS PLpro yeast 10%, AMA1-RON2 inh -6%, Pf growth 96h 15µM*, Cycloheximide cs -1, Pf growth 48h inconclusive and Shiga inhibitor -4.
`O=C(c1ccc2c(c1)N(Cc1ccccc1)CCS2)N1CCOCC1` gave SARS PLpro yeast 1%, AMA1-RON2 inh -6%, Pf growth 96h -13%, Cycloheximide cs 14, Pf growth 48h -8% and Shiga inhibitor -6.
`O=c1c2ccccc2nc2n1CCN2Cc1ccc(Cl)cc1` gave SARS PLpro yeast -14%, AMA1-RON2 inh -3%, Pf growth 96h 2.3µM*, Cycloheximide cs 33*, Pf growth 48h 2.1µM* and Shiga inhibitor 38.
Screening COc1cc(CN2CCCCCC2)cc(OC)c1OC returned SARS PLpro yeast 3%, AMA1-RON2 inh -7%, Pf growth 96h 35%, Cycloheximide cs 0, Pf growth 48h 7% and Shiga inhibitor -14.
Screening CC1CN(C(=O)/C=C/c2ccc([N+](=O)[O-])s2)CC(C)O1 (stereo not drawn) returned SARS PLpro yeast 3%, AMA1-RON2 inh -6%, Pf growth 96h inconclusive, Cycloheximide cs 15, Pf growth 48h inconclusive and Shiga inhibitor -14.
Screening C=CCc1cccc(/C=C/c2cc(=O)c3ccccc3[nH]2)c1O returned SARS PLpro yeast inconclusive, AMA1-RON2 inh -2%, Pf growth 96h 0%, Cycloheximide cs 25*, Pf growth 48h 0.13µM* and Shiga inhibitor 65*.
COc1ccc(CCNc2nc(N3CCCCC3)nc(N3CCCCC3)n2)cc1OC was read as SARS PLpro yeast -3%, AMA1-RON2 inh -20%, Pf growth 96h 14%, Cycloheximide cs -2, Pf growth 48h 13µM* and Shiga inhibitor -2.
Cc1cccc(NC(=O)C(Cc2ccccc2)c2nn[nH]n2)c1C (stereo not drawn) was read as SARS PLpro yeast -4%, AMA1-RON2 inh -6%, Pf growth 96h 8.3µM*, Cycloheximide cs 6 and Pf growth 48h inconclusive.
`COc1ccc(C(=O)NCC(c2ccco2)N2CCc3ccccc32)cc1` (stereo not drawn) gave SARS PLpro yeast -1%, AMA1-RON2 inh 9%, Pf growth 96h inconclusive and Pf growth 48h inconclusive.
`O=C(Cc1ccccc1)Nc1ccccc1N1CCN(c2ccccc2)CC1` gave SARS PLpro yeast 2%, AMA1-RON2 inh -8%, Cycloheximide cs 1, Pf growth 48h 9.3µM* and Shiga inhibitor -7.
Screening Fc1ccc(NC(=S)Nc2ccc(Cl)cc2)cc1 returned SARS PLpro yeast -6%, AMA1-RON2 inh 32%, Pf growth 96h 0%, Cycloheximide cs 19, Pf growth 48h -19% and Shiga inhibitor 18.
For O=C(c1cccnc1)C1Cc2ccccc2C1=O (stereo not drawn) the results were SARS PLpro yeast -5%, AMA1-RON2 inh 8%, Pf growth 96h 7.4µM*, Cycloheximide cs 6, Pf growth 48h inconclusive and Shiga inhibitor -2.
`Clc1ccc(-c2nc(-c3cc4cc(Cl)ccc4o3)cs2)cc1` gave SARS PLpro yeast 1%, AMA1-RON2 inh 0%, Pf growth 96h 37%, Cycloheximide cs -2, Pf growth 48h -1% and Shiga inhibitor 3.
